# Screening data (PubChem)
# Most compounds without a hit are left out; they make up all but 19% or so of the library.
# HT1080NT lethal = kills 2HG-producing HT-1080-NT fibrosarcoma cells. HT-1080-NT fibrosarcoma viability, CellTiter-Glo ATP luminescence, 48 h. Potency, µM (doses to about 46.1 µM), for the others: top-dose activity, negative = less viability, usual class: cytotoxic. actives 1.6% (n = 360,000). AID 686970;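 note: NT is the 2HG producing partner of a matched IDH1 knockdown line; potency is the fitted concentration of half-maximal effect; 0% = DMSO-treated cells and -100% = media-only wells without cells; nearly all actives have a fitted effect of over 55% in size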
#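 Read-out is CellTiter-Glo luminescence after 10 minutes at room temperature, following 48 hours' compound treatment of HT-1080-NT cells (750 cells/well, RPMI, 5% FBS, 37 degrees C).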
# HT1080 IDH1KD tx = toxicity to HT-1080 IDH1 knockdown cells (counter line); actives 2% (n = 360,000); HT-1080 IDH1 knockdown viability, ATP luminescence, 48 h; Potency, µM (doses to about 46.1 µM), without a hit: top-dose activity, negative = toxicity, actives largely listed as cytotoxic; AID 686971;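 note: potency is the fitted concentration of half-maximal effect; 0% = DMSO wells and -100% = cell-free medium wells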
#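 HT-1080-IDH1KD cells (IDH1 knocked down), 750/well in RPMI with 5% FBS, treated with compound 48 h at 37 degrees C. Viability by CellTiter-Glo luminescence, normalised to DMSO and no-cell wells; concentration-response curves classed.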
# DT40 TDP1 CPT = growth inhibition of DT40 Tdp1-/-;hTDP1 cells with camptothecin (screen for TDP1 inhibitors); chicken DT40 Tdp1-/-;hTDP1 cells + 20 nM CPT, ATP luminescence, 48 h; AID 686979; actives 12% (n = 420,000); Potency, µM (series often up to 46.2 µM), inactives show top-dose activity change, negative = growth inhibition, most hits filed as inhibitors; note: potency is the fitted concentration of half-maximal effect; nearly all actives have a fitted effect of over 55% in size
#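 Cell growth measured by CellTiter-Glo luminescence after a minimum 48 h, 37 C compound exposure with 20 nM CPT in Tdp1-knockout DT40 cells stably expressing hTDP1, seeded 400/well; qHTS titration format.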
# IL-1B inflam inh = blocks inflammasome-driven IL-1 beta release | THP-1 LPS/ATP IL-1B secretion, AlphaLISA, 16 h; hits give low values | actives 4.7% (n = 360,000) | activity change, % at 57.5 µM; in the data active = activity change below about -50%; inconclusive = mostly about -30% to -49%
#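 THP-1 cells pretreated 1 hr with compounds (up to 57.5 uM final), then stimulated with LPS (250 ng/mL final) plus ATP (1.25 mM final); secreted IL-1B measured by AlphaLISA after 16 hr, decreased signal indicating inhibition.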
# DT40 TDP1 no CPT = qHTS for Inhibitors of human tyrosyl-DNA phosphodiesterase 1 (TDP1): qHTS in cells in absence of CPT. actives 15% (n = 420,000). Potency, µM (series often up to 46.2 µM), without a hit: top-dose activity change, negative = growth inhibition, actives largely listed as inhibitors. AID 686978, 2013. DT40 Tdp1-/- hTDP1 cells, no CPT, ATP luminescence, 48 h; note: potency is the fitted concentration of half-maximal effect; nearly all actives have a fitted effect of over 55% in size
#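 DT40 Tdp1-/-;hTDP1 cells, no CPT (DMSO vehicle only), 400 cells/well; compounds pin-transferred; ≥48 hr, 37 °C; CellTiter-Glo 30 min RT dark, luminescence read.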
# An asterisk follows results filed as active; ? = inconclusive; . = no result given; ! = not active in a repeat; [ ] = dose if it differs, or a comment. Unless noted, calls come from the whole dose curve; as a rule, active = well fitted curve in the direction sought with a large enough effect; inconclusive = small, poorly fitted or top-dose-only effect, or another doubt; inactive = no such curve, though single readings can be large; an effect the other way counts as inactive or inconclusive. Unless noted, % is set by controls: 0 for no effect and ±100 for the full control effect.
SMILES,HT1080NT lethal,HT1080 IDH1KD tx,DT40 TDP1 CPT,IL-1B inflam inh,DT40 TDP1 no CPT
CC1=CC(=O)C(C(C)C)=C/C1=N/OC(=O)c1cccc([N+](=O)[O-])c1,10µM*,-17%[9.24 µM],23µM*,-101*,12µM*
O=C(Nc1cccc(-c2ccc3nncn3n2)c1)c1ccco1,-2%,5%,?,23,?
O=C(O)CCCN1C(=O)c2cccc3cccc(c23)C1=O,?,0%,7%,-13,-12%
CCOC(=O)c1ccc(NC(=O)CN2C(=O)c3cccnc3Oc3ccc(Cl)cc32)cc1,.,.,?,.,21µM*
Cc1ccc(S(=O)(=O)N2[C@@H](c3cccc(Cl)c3)C(C(=O)OC(C)(C)C)=CC[C@H]2c2cccc(Cl)c2)cc1,3%,8%,9.2µM*,6,12µM*
CN(C)CCCN(C(=O)CCc1ccccc1)c1nc2ccc(Cl)cc2s1,23µM*,16µM*,23µM*,.,23µM*
COc1ccc(N(C(=O)COc2ccc(Br)cc2)S(=O)(=O)c2ccc(C)cc2)cc1,.,.,?,.,21µM*
COc1ccc(OC)c(-c2nnc3n(CCc4ccccc4)c(=O)c4ccccc4n23)c1,.,.,8.2µM*,.,16µM*
COc1ccc(C(=O)NC2CCCc3ccccc32)cc1 (stereo unspecified),-2%,?,-17%,-4,?
Cc1nn(C)cc1CN(C)C(=O)c1nn2c(c1Br)NC(c1cccs1)CC2C(F)(F)F (stereo unspecified),-17%,-16%,?,31,15µM*
CC1CCN(S(=O)(=O)N2CCCC(C(=O)NCc3ccccc3Cl)C2)CC1 (stereo unspecified),2%,-2%,-19%,-15,-21%
Cc1cccc(NC(=O)c2cccc(OC(=S)N3CCOCC3)c2)c1,-7%,-15%,?,17,15µM*
CCOC(=O)C(C(C)=O)C(c1ccc(OCCC(C)C)cc1)C(C(C)=O)C(=O)OCC (stereo unspecified),0%,-19%,?,-3,16µM*
CC(=O)c1ccccc1NC(=O)COC(=O)Cc1cccc(C(F)(F)F)c1,14%,14%,-2%,15,-6%
O=C(Nc1cccc(S(=O)(=O)N2CCCCC2)c1)C1COc2ccccc2O1 (stereo unspecified),-5%,-1%,?,-19,?
CCc1ccc(C(=O)Nc2ccc3nc(C)ccc3c2)cc1,-21%,?,?,?,?
COc1ccccc1CNC(=O)Nc1nnc([C@H]2C[C@H](O)[C@@H](CO)O2)s1,2%,2%,-5%,3,-8%
COc1ccc2nc(NC(=O)C3CCN(S(=O)(=O)c4cccc5nsnc45)CC3)sc2c1,-11%,?,15µM*,-77*,?
COc1ccc(Cl)cc1NC(=O)CN(C)C(=O)c1cn(-c2ccccc2)nc1-c1cccnc1,-10%,-28%,18µM*,-91*,?
COc1ccc(-c2c(-c3cc(OC)cc(OC)c3)n(C)c3ccc(-c4ccc5cc[nH]c5c4)cc23)cc1,?,6%,?,-2,?
CC1=C(C(=O)N(C)C)CC(CC(=O)NCc2cccs2)C(=O)N1Cc1ccc(C(C)(C)C)cc1 (stereo unspecified),4%,6%,?,-13,?
CC(C)Oc1ccc(CN2CCC2(C)C(=O)Nc2cccc(Oc3ccccc3)c2)cc1 (stereo unspecified),16%,-20%,?,18,?
COc1cccc(CNC(=O)c2c(C)oc3nc(C)nc(N4CCOCC4)c23)c1,.,.,-9%,.,-5%
O=C(NCC1CCCN(C(=O)CN2CCCCC2)C1)c1ccccc1Cl (stereo unspecified),0%,0%,20%,19,-1%
Cc1ccc(C)c(NC(=O)CNS(=O)(=O)c2ccccc2)c1,8%,-16%,-8%,26,-11%
SMILES,HT1080NT lethal,HT1080 IDH1KD tx,DT40 TDP1 CPT,IL-1B inflam inh,DT40 TDP1 no CPT
Cc1ccc(S(=O)(=O)N2CCOCC2)cc1NC(=O)CN1CCN(c2ccc(O)cc2)CC1,15%,5%,?,26,26µM*
CSc1ccc(C(=O)C2CCCN(C(=O)c3nonc3C)C2)cc1 (stereo unspecified),-4%,-6%,?,-9,-86%
CCN(CC(=O)NCc1cccs1)C(=O)COc1cccc(C(F)(F)F)c1,-7%,-1%,-26%,11,-1%
O=C1C(c2ccccc2)=[N+]([O-])c2ccccc21,?,?,5.2µM*,-88*,4.1µM*
CN(CCNC(=O)c1ccc(CS(=O)(=O)c2c(Cl)cccc2Cl)o1)CCc1ccccc1,-13%,-1%,?,-12,-26%
Cc1cccnc1NC(=O)c1cccc(S(=O)(=O)N2CCCc3ccccc32)c1,-2%,-4%,?,-10,?
O=C(NCCNc1ccc([N+](=O)[O-])cc1)c1ccccc1Cl,-8%,-7%,-21%,-15,?
CCCCn1c(C(C)NC(=O)CC)nc2ccccc21 (stereo unspecified),5%,5%,23µM*,29,12µM*
C/C(=C\C(=O)c1ccc(Cl)cc1)Nc1ccc(Br)cc1,4%,-1%,-3%,-50*,-28%
Cc1ccc(N(CC(=O)Nc2ccccc2-c2ccccc2)S(=O)(=O)c2ccccc2)cc1,-23%,2%[9.24 µM],16µM*,-26,21µM*
Cc1ccnc(NC(=O)CSc2ccccn2)c1,12%,7%,6%,6,-17%
COC(=O)c1[nH]c2ccc(Br)cc2c1NC(=O)CN1CCN(C2CCCCC2)CC1,23µM*,18µM*,26µM*,-100*,21µM*
O=C(NCc1ccc(F)cc1)C(c1ccco1)N(C(=O)c1csnn1)c1ccccc1 (stereo unspecified),-12%,-4%,-25%,-4,?
CC(Sc1cccc[n+]1[O-])C(=O)NC1CCCCC1C (stereo unspecified),-3%,-5%,-3%,22,31%
O=C(Nc1cccc(Br)c1)N1CCC(CN2CCCCC2)CC1,.,.,-4%,.,-12%
Cc1ccc(C2=NN(C(=O)CSc3nnnn3C)C(c3ccco3)C2)cc1 (stereo unspecified),1%,0%,13µM*,?,?
Cc1c(NC(=O)CSc2ncnc3ccccc23)c(=O)n(-c2ccccc2)n1C,4%,3%,4%,-7,-2%
Cc1n[nH]c(C)c1N1C(=O)c2cccc3cc(Br)cc(c23)C1=O,-17%,-11%,?,-21,?
CC1(c2nnc(-c3cccc(Cl)c3)o2)CC(c2ccc(Br)cc2)=NO1 (stereo unspecified),12%,14%,-15%,14,-23%
CCCN1C(=O)/C(=N\OCC(=O)NC23CC4CC(CC(C4)C2)C3)c2ccccc21,-5%,-1%,16µM*,-4,16µM*
